Records with an inconclusive call do not appear. Where a call stands in place of a potency, no number is given. Active and inactive are the calls of the source. The call rests on the fitted dose curve; in most records, active means well fitted curve in the direction sought with a large enough effect in the repeat runs; inconclusive means weak or mixed curves; inactive means no such curve, though single readings can be large; an effect the other way counts as inactive or inconclusive.
Key:
[1] = A CellTox Green Cytotoxicity Assay to monitor cytotoxicity in HEK293 cells - 32 hour (AID 1224881); further: nearly all actives have a fitted effect of over 40% in size
Summary of the method: (§1)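 Read-out: fluorescence of a cell-impermeant cyanine dye staining DNA of dead cells, proportional to cytotoxicity. HEK293, 600 cells/well with reagent, compound (23 nL DMSO) added after 5 h; reads at 0, 8, 16, 24, 32, 40 h.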

[2] = A CellTox Green Cytotoxicity Assay to monitor cytotoxicity in HepG2 cells - 0 hour (AID 1224882); further: nearly all actives have a fitted effect of over 35% in size
Summary of the method: (§2)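 HepG2, 600 cells/well premixed w/ CellTox Green; 5 h settle, 37 C/5% CO2; pintool cpd add (DMSO); 37 C, 40 h; fluorescence read at 0, 8, 16, 24, 32, 40 h.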

[3] = A CellTox Green Cytotoxicity Assay to monitor cytotoxicity in HepG2 cells - 32 hour (AID 1224883); further: nearly all actives have a fitted effect of over 50% in size; further: potency means the concentration at half of the fitted maximal effect
Summary of the method: as §2

[4] = qHTS RealTime-Glo MT Cell Viability Assay in HepG2 cells - 16 hour (AID 1224885); further: nearly all actives have a fitted effect of over 50% in size
Summary of the method: (§3)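 Cell number in HepG2 cultures estimated from NanoLuc luminescence generated by metabolic reduction of a prosubstrate by living cells. The homogeneous, nonlytic format allowed repeated reads at 0, 8, 16, 24, 32 and 40 h of compound exposure.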

[5] = qHTS RealTime-Glo MT Cell Viability Assay in HEK293 cells - 24 hour (AID 1224886); further: top concentration of the series differs between compounds; nearly all actives have a fitted effect of over 50% in size
Summary of the method: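 Homogeneous bioluminescent viability format in HEK293 cells (600 cells/well). Following 5 h at 37 C/5% CO2, 23 nL compound was pintooled; the signal was measured repeatedly during 40 h incubation.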

[6] = qHTS RealTime-Glo MT Cell Viability Assay in HEK293 cells - 8 hour (AID 1224887); further: top concentration of the series differs between compounds; nearly all actives have a fitted effect of over 50% in size
Summary of the method: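 Luminescence readout at each listed time point; HEK293, 600 cells/well, RealTime-Glo MT reagent added with cells; compounds pinned (23 nL in DMSO) after 5 h at 37 C; continuous culture at 37 C.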

[7] = A CellTox Green Cytotoxicity Assay to monitor cytotoxicity in HEK293 cells - 16 hour (AID 1224888); further: nearly all actives have a fitted effect of over 35% in size
Summary of the method: as §1

[8] = qHTS RealTime-Glo MT Cell Viability Assay in HepG2 cells - 0 hour (AID 1224889); further: nearly all actives have a fitted effect of over 50% in size; further: potency means the concentration at half of the fitted maximal effect
Summary of the method: as §3

[9] = A CellTox Green Cytotoxicity Assay to monitor cytotoxicity in HepG2 cells - 8 hour (AID 1224890); further: nearly all actives have a fitted effect of over 45% in size
Summary of the method: as §2

[10] = A CellTox Green Cytotoxicity Assay to monitor cytotoxicity in HEK293 cells - 8 hour (AID 1224884); further: nearly all actives have a fitted effect of over 35% in size
Summary of the method: as §1

Row | SMILES | Potency [1] | Potency [2] | Potency [3] | Potency [4] | Potency [5] | Potency [6] | Potency [7] | Potency [8] | Potency [9] | Potency [10]
1 | NCCCOCCOCCOCCCN | inactive | inactive | inactive | inactive | inactive | inactive | inactive | inactive | inactive | 
2 | Cc1ccc(C(N)=O)cc1N | inactive | inactive | inactive | inactive | inactive | inactive | inactive | inactive | inactive | 
3 | CC(=O)[C@@]1(O)CC[C@H]2[C@@H]3C[C@H](C)C4=CC(=O)CC[C@]4(C)[C@H]3CC[C@@]21C | inactive | inactive | inactive | inactive |  |  | inactive | 1.51 µM (active) |  | inactive
4 | Nc1ccc(C(=O)Nc2ccccc2N)cc1 | inactive | inactive | 7.56 µM (active) | inactive |  | inactive | inactive |  | inactive | inactive
5 | CCOC(=O)C1=C(C)NC(C)=C(C(=O)OC)C1c1cccc([N+](=O)[O-])c1 (stereo not given) | inactive | inactive | inactive |  |  |  | inactive | 7.56 µM (active) | inactive | inactive
6 | C=CCCCCCC | inactive | inactive | inactive | inactive | inactive | inactive | inactive | inactive | inactive | 
7 | Oc1ccc(Sc2ccc(O)cc2)cc1 | inactive | inactive | inactive | inactive |  |  | inactive | inactive |  | inactive
8 | CC(C)(Oc1ccc(Cl)cc1)C(=O)OCCCOC(=O)C(C)(C)Oc1ccc(Cl)cc1 | inactive | inactive | inactive | inactive |  |  | inactive | inactive |  | inactive
9 | CCCC(C)C | inactive | inactive | inactive | inactive |  |  | inactive |  | inactive | inactive
10 | Cc1ccc2c(ccc3ccccc32)c1 | inactive | inactive | inactive | inactive | inactive | inactive | inactive | inactive | inactive | 
11 | CC(C)(C)c1cc(CCC(=O)OCC(COC(=O)CCc2cc(C(C)(C)C)c(O)c(C(C)(C)C)c2)(COC(=O)CCc2cc(C(C)(C)C)c(O)c(C(C)(C)C)c2)COC(=O)CCc2cc(C(C)(C)C)c(O)c(C(C)(C)C)c2)cc(C(C)(C)C)c1O | inactive | inactive | inactive | inactive | inactive | inactive | inactive | inactive | inactive | 
12 | O=C(O)c1cccc(N(Cc2cccnc2)c2ccc(OC(F)F)c(OC(F)F)c2)c1 | inactive | inactive | inactive |  | inactive | inactive | inactive |  | inactive | inactive
13 | CCC(=O)OC(C)(C)C1CC=C(C)CC1 (stereo not given) | inactive | inactive | inactive | inactive | inactive | inactive | inactive | inactive | inactive | 
14 | CC(C)CC=O | inactive | inactive | inactive | inactive | inactive | inactive | inactive | inactive | inactive | 
15 | OCCC1CCCCN1 (stereo not given) | inactive | inactive | inactive | inactive | inactive | inactive | inactive | inactive | inactive | 
16 | C1=Cc2ccccc2C1 | inactive | inactive | inactive | inactive | inactive | inactive | inactive | inactive | inactive | 
17 | CC(=O)N(O)CCCCCNC(=O)CCC(=O)N(O)CCCCCNC(=O)CCC(=O)N(O)CCCCCN | inactive | inactive | inactive | inactive |  |  | inactive | inactive | inactive | inactive
18 | CC(CN)CCCN (stereo not given) | inactive | inactive | inactive | inactive | inactive |  | inactive | inactive |  | 
19 | CN(c1nccc(=O)[nH]1)C1CCN(c2nc3ccccc3n2Cc2ccc(F)cc2)CC1 | inactive | inactive | inactive | inactive |  |  | inactive | inactive | inactive | inactive
20 | CC(C)(C)c1cc(CO)cc(C(C)(C)C)c1O | inactive | inactive | inactive | inactive |  |  | inactive | inactive | inactive | inactive
21 | Cc1ccccn1 | inactive | inactive | inactive | inactive | inactive | inactive | inactive | inactive |  | 
22 | CCCCCCOC(=O)CCC | inactive | inactive | inactive | inactive | inactive | inactive | inactive | inactive | inactive | 
23 | O=C(O)Cn1c(C(=O)Nc2nc(-c3ccccc3Cl)cs2)cc2ccccc21 | inactive | inactive | inactive | inactive | inactive | inactive | inactive |  | inactive | 
24 | CCCCCCCCN(C)C | inactive |  | inactive | inactive | inactive |  | inactive |  | inactive | inactive
25 | OC(CCN1CCCCC1)(c1ccccc1)C1CCCCC1 (stereo not given) | inactive | inactive | inactive | inactive |  |  | inactive |  | inactive | 
26 | CN1CCC(OC(c2ccccc2)c2ccccc2)CC1 | inactive |  | inactive | inactive | inactive | inactive | inactive | inactive | inactive | inactive

Reference: PubChem BioAssay (Tox21)
